Most compounds without a hit are left out; they make up all but 3.3% or so of the library.
PRMT1 inh = inhibitors of human PRMT1. recombinant PRMT1, activity-based probe fluorescence polarization. inhibition, % at 2.79 µM. actives 1.3% (n = 370,000);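 active = inhibition above about 21% made by adding two undisclosed values, limit read from the data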
MBD2 DNA inh = MBD2-methylated oligo binding inhibition; inhibition, % at 4.4 µM; AID 686964; actives 0.31% (n = 370,000); TR-FRET, MBD2 binding to methylated oligonucleotide; in the data active = inhibition above about 13%
PfGluPho inh = PfG6PD (Plasmodium falciparum) enzyme inhibition; PfGluPho enzyme, NADPH resazurin-diaphorase fluorescence; inhibition, % at 20 µM; actives 0.78% (n = 350,000);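 active = inhibition reaching at least a set limit at 20 µM in the primary screen, cut at about 59% in these data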
UHRF1 MBD2 ctr = blocks human UHRF1 binding to methylated DNA. Q96T88. UHRF1 binding to methylated oligo, TR-FRET. inhibition, % at 4.4 µM. actives 0.75% (n = 370,000); in the data active = inhibition above about 21%;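 note: UHRF1 SRA domain binding a hemimethylated CpG hairpin DNA probe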
Target sequence (Q96T88 whole entry, looked up, the tested form may be a part): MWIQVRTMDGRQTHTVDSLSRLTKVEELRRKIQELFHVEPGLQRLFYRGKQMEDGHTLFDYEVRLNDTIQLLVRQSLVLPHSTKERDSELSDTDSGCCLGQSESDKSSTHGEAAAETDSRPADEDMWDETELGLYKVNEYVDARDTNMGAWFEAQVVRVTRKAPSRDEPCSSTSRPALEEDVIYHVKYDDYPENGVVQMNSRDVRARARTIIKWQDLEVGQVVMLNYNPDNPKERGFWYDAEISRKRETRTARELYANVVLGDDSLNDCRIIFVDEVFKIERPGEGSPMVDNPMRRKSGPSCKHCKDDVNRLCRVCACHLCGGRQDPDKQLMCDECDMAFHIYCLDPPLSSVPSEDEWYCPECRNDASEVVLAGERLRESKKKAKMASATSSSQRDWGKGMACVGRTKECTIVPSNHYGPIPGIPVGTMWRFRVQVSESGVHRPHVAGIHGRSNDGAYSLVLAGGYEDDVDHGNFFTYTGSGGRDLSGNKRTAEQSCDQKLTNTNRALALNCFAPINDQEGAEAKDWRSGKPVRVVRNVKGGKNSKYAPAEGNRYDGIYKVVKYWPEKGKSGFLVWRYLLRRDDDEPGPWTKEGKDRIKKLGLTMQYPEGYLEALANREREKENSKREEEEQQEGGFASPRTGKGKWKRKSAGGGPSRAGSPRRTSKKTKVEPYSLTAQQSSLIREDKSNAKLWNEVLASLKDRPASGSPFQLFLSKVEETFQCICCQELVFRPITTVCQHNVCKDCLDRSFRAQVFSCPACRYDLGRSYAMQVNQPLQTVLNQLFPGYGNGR
PfM18AAP inh = PfM18AAP enzyme inhibition. inhibition, % at 7.35 µM. actives 1.2% (n = 290,000). recombinant PfM18AAP, H-Glu-NHMec fluorogenic cleavage;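 active = inhibition above the campaign mean inhibition over all tested compounds plus 3 SD, cut at about 28% in these data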
PRMT1 inh conf = PRMT1 (human) inhibition, FP confirmation; shares compounds with PRMT1 inh; recombinant His-PRMT1, activity-based probe fluorescence polarization; inhibition, % at 2.79 µM; actives 42% (n = 3,300); AID 687036;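 active = mean inhibition across replicates above the hit cutoff derived for the earlier primary screen, cut at about 22% in these data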
Hits are given with their value.

Screening COc1cccc(C2NC(=S)N(Cc3ccccc3)C(C)=C2C(C)=O)c1 (stereo not drawn) returned PRMT1 inh inactive, MBD2 DNA inh inactive and UHRF1 MBD2 ctr inactive.
For O=C(CSc1nc2ccccc2c(=O)n1Cc1ccco1)NCc1ccco1 the results were PRMT1 inh inactive, MBD2 DNA inh inactive, PfGluPho inh inactive, UHRF1 MBD2 ctr inactive and PfM18AAP inh inactive.
COc1ccccc1C(=O)Oc1ccc2c(c1)O/C(=C\c1ccncc1)C2=O was read as PRMT1 inh 38, MBD2 DNA inh inactive, PfGluPho inh inactive, UHRF1 MBD2 ctr inactive, PfM18AAP inh inactive and PRMT1 inh conf inactive.
Cc1ccc(-n2nc(C)c(/C=N/n3c(C)n[nH]c3=S)c2Cl)cc1 was read as PRMT1 inh inactive, MBD2 DNA inh inactive, PfGluPho inh inactive, UHRF1 MBD2 ctr inactive and PfM18AAP inh inactive.
`CCc1cc2c(=O)n(Cc3ccco3)c(SCC(=O)NCC3CCCO3)nc2s1` (stereo not drawn) gave PRMT1 inh inactive, MBD2 DNA inh inactive, PfGluPho inh inactive, UHRF1 MBD2 ctr inactive and PfM18AAP inh inactive.
For O=C(COc1ccc(Br)cc1)Nc1ccc(S(=O)(=O)Nc2ccccn2)cc1 the results were PRMT1 inh inactive, MBD2 DNA inh inactive, PfGluPho inh inactive, UHRF1 MBD2 ctr inactive and PfM18AAP inh inactive.
COC(=O)c1ccc(NC(=O)c2nc(S(=O)(=O)Cc3cccc(C)c3)ncc2Cl)cc1 was read as PRMT1 inh 51.8, MBD2 DNA inh inactive, PfGluPho inh inactive, UHRF1 MBD2 ctr inactive, PfM18AAP inh inactive and PRMT1 inh conf 38.4.
`CC(=O)N(\C=C/C=C/C=C1\Sc2ccccc2C1=O)c1ccccc1` gave PRMT1 inh 46.3, MBD2 DNA inh inactive, PfGluPho inh inactive, UHRF1 MBD2 ctr inactive, PfM18AAP inh inactive and PRMT1 inh conf 26.3.
For O=C(O)/C(=C\c1ccc(-c2ccc(F)cc2)o1)c1ccccc1 the results were PRMT1 inh 28, MBD2 DNA inh inactive, PfGluPho inh inactive, UHRF1 MBD2 ctr inactive, PfM18AAP inh inactive and PRMT1 inh conf inactive.
O=Cc1cscc1[B-](F)(F)F was read as PRMT1 inh inactive, MBD2 DNA inh inactive and UHRF1 MBD2 ctr inactive.
`NC(=O)C1Cc2ccccc2CN1C(=O)c1cccc(Oc2ccccc2)c1` (stereo not drawn) gave PRMT1 inh 106, MBD2 DNA inh inactive, PfGluPho inh inactive, UHRF1 MBD2 ctr inactive, PfM18AAP inh inactive and PRMT1 inh conf inactive.
Screening O=c1c(O[C@@H]2O[C@H](CO)C(O)C2O)c(-c2ccc(O)c(O)c2)oc2cc(O)cc(O)c12 (stereo partly drawn) returned PfGluPho inh inactive.
CCNC(=O)N1CCN(c2ccc(N3CCN(C(=O)NCC)[C@H](C)C3)c(C)c2)[C@H](C)C1 was read as PRMT1 inh inactive, MBD2 DNA inh inactive and UHRF1 MBD2 ctr inactive.
Screening Cc1cc(/C=N/NC(N)=S)c(O)c(/C=N/NC(N)=S)c1 returned PRMT1 inh 75, MBD2 DNA inh inactive, PfGluPho inh inactive, UHRF1 MBD2 ctr inactive, PfM18AAP inh 45 and PRMT1 inh conf 82.
For Oc1c(/C=N/c2ccccn2)sc2ccccc12 the results were PRMT1 inh 25, MBD2 DNA inh inactive, PfGluPho inh inactive, UHRF1 MBD2 ctr inactive, PfM18AAP inh inactive and PRMT1 inh conf inactive.
COC(=O)c1ccc2nc(-c3ccc(Cl)cc3)c(Cc3ccccc3OC)n2c1 was read as PRMT1 inh inactive, MBD2 DNA inh inactive and UHRF1 MBD2 ctr inactive.
COc1ccc(NCc2nnc(SCC(=O)c3ccc(C)cc3)o2)cc1 was read as PRMT1 inh inactive, MBD2 DNA inh inactive, PfGluPho inh inactive, UHRF1 MBD2 ctr inactive and PfM18AAP inh inactive.
Screening O=C(NN1C(=O)C2C3C=CC(O3)C2C1=O)c1cccc(O)c1 (stereo not drawn) returned PRMT1 inh 54.2, MBD2 DNA inh inactive, PfGluPho inh inactive, UHRF1 MBD2 ctr inactive, PfM18AAP inh inactive and PRMT1 inh conf inactive.
Screening O=C(CN1C(=O)/C(=C/c2ccco2)SC1=S)Nc1ccc(O)c(C(=O)O)c1 returned PRMT1 inh 49.7, MBD2 DNA inh inactive, PfGluPho inh inactive, UHRF1 MBD2 ctr 58.4, PfM18AAP inh inactive and PRMT1 inh conf 31.2.
Screening O=S(=O)(c1ccc(Br)cc1)n1c(Cc2ccccc2)nc2ccccc21 returned PRMT1 inh inactive, MBD2 DNA inh inactive, PfGluPho inh inactive, UHRF1 MBD2 ctr inactive and PfM18AAP inh inactive.
`Oc1c(C=Nc2ccc(Cl)cn2)sc2ccccc12` gave PRMT1 inh 41, MBD2 DNA inh inactive, PfGluPho inh inactive, UHRF1 MBD2 ctr inactive, PfM18AAP inh inactive and PRMT1 inh conf inactive.
Screening Cc1ccc(C2CC2c2n[nH]c(=S)n2-c2cccc(C)c2)cc1 (stereo not drawn) returned PRMT1 inh 25.8, MBD2 DNA inh inactive, PfGluPho inh inactive, UHRF1 MBD2 ctr inactive, PfM18AAP inh inactive and PRMT1 inh conf inactive.
Screening Cc1ccc(C(=O)N2CCN(c3ncccn3)CC2)c(C)c1 returned PRMT1 inh inactive, MBD2 DNA inh inactive, PfGluPho inh inactive, UHRF1 MBD2 ctr inactive and PfM18AAP inh inactive.
For O=[N+]([O-])c1ccc(Sc2cccc[n+]2[O-])c2nonc12 the results were PRMT1 inh 87.5, MBD2 DNA inh inactive, PfGluPho inh 115.0, UHRF1 MBD2 ctr inactive, PfM18AAP inh inactive and PRMT1 inh conf 90.8.
`Cc1nc2cc(-c3ccsc3-n3c(C)ccc3C)[nH]n2c(=O)c1Cl` gave PRMT1 inh 25.3, MBD2 DNA inh inactive, PfGluPho inh inactive, UHRF1 MBD2 ctr 32.0, PfM18AAP inh inactive and PRMT1 inh conf inactive.
For Nc1ccccc1Sc1ccc(C(=O)c2ccccc2C(=O)O)cc1[N+](=O)[O-] the results were PRMT1 inh 72, MBD2 DNA inh inactive, PfGluPho inh inactive, UHRF1 MBD2 ctr inactive, PfM18AAP inh 30 and PRMT1 inh conf inactive.
`Cc1noc(C)c1-c1ccc(C(=O)NCC2CC2)c2occc12` gave PRMT1 inh inactive, MBD2 DNA inh inactive and UHRF1 MBD2 ctr inactive.
OC(c1ccccc1)c1nc(-c2cncnc2)cs1 (stereo not drawn) was read as PRMT1 inh inactive, MBD2 DNA inh inactive and UHRF1 MBD2 ctr inactive.
O=C(CC(Sc1ccc(Br)cc1)C(=O)O)c1ccc(F)cc1 (stereo not drawn) was read as PRMT1 inh 80, MBD2 DNA inh inactive, PfGluPho inh inactive, UHRF1 MBD2 ctr inactive, PfM18AAP inh inactive and PRMT1 inh conf 88.
Cc1ccc(-c2cc3nc(-c4ccco4)cc(N4CCN(Cc5ccoc5)CC4)n3n2)cc1 was read as PRMT1 inh 27, MBD2 DNA inh inactive, UHRF1 MBD2 ctr inactive and PRMT1 inh conf inactive.
`Cc1ccc(-n2ccnc(SCC(=O)NC3CCCCC3)c2=O)cc1F` gave PRMT1 inh 26, MBD2 DNA inh inactive, PfGluPho inh inactive, UHRF1 MBD2 ctr inactive and PRMT1 inh conf inactive.
Screening COc1ccc(C2CC(c3ccccc3)=NN2C(=S)Nc2ccccc2)cc1 (stereo not drawn) returned PRMT1 inh inactive, MBD2 DNA inh inactive, PfGluPho inh inactive, UHRF1 MBD2 ctr inactive and PfM18AAP inh inactive.
